Reference: paper PMC10812921, “Transcriptional Coactivator BOB1 (OBF1, OCA-B) Modulates the Specificity of DNA Recognition by the POU-Domain Factors OCT1 and OCT2 in a Monomeric Configuration”

Experiments:
[1] = target: POU1 (OCT1 POU domain) (human, UniProt P14859 260-458); assay: EMSA-SELEX-seq; no BOB1; 20 mM Tris-HCl pH 7.6, 140 mM NaCl, 10% glycerol, 0.5 mM EDTA, 0.05% Triton X-100, 0.1 mg/mL BSA, 0.1 mg/mL poly(dI-dC), 5 mM DTT, room temperature, 20 min; high values mean tight binding; settings: protein: recombinant; dsDNA, one strand shown
POU1 (OCT1 POU domain), sequence (P14859 260-458): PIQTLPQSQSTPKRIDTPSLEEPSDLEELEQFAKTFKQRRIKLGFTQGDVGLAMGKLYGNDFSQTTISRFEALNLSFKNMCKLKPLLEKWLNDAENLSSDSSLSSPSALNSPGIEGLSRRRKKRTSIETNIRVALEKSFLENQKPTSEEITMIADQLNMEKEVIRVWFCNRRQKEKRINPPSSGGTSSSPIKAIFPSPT
How it was run: (§1)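 Binding preference means the percentage of sequenced 8-mers matching a motif pattern. Tagged POU-domain proteins (30 ng), expressed in E. coli BL21, purified under denaturing conditions and renatured, were mixed with 300 ng of a PCR-amplified double-stranded random 35-nt library, with or without 28 ng coactivator protein, for 20 min at RT in 20 μL Tris–HCl pH 7.6 binding buffer. Selection was repeated over four rounds of excising complex bands from native 6% PAGE, eluting and PCR amplification, followed by Illumina sequencing.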

[2] = target: T1, POU2 (OCT2 POU domain) (human, UniProt P09086 175-386); assay: as above; settings: protein: recombinant; dsDNA, one strand shown
T1 sequence: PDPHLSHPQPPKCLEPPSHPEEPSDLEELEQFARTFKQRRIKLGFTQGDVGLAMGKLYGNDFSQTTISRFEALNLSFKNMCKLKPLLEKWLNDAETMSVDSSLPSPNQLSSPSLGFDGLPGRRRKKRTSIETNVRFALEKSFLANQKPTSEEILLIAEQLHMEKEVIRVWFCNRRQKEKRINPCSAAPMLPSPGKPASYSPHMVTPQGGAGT
How it was run: as §1

[3] = target: POU1 (OCT1 POU domain);BOB1 (OBF1, OCA-B) (human;human, UniProt P14859;Q16633 260-458;1-256, |); assay: EMSA-SELEX-seq; with BOB1 (ternary complex band); 20 mM Tris-HCl pH 7.6, 140 mM NaCl, 10% glycerol, 0.5 mM EDTA, 0.05% Triton X-100, 0.1 mg/mL BSA, 0.1 mg/mL poly(dI-dC), 5 mM DTT, room temperature, 20 min; high values mean tight binding; settings: protein: recombinant;recombinant; copies: 1;1; dsDNA, one strand shown
How it was run: as §1

[4] = target: T2, POU2 (OCT2 POU domain);BOB1 (OBF1, OCA-B) (human;human, UniProt P09086;Q16633 175-386;1-256, |); assay: as above; settings: protein: recombinant;recombinant; copies: 1;1; dsDNA, one strand shown
T2 sequence 1: T1 sequence
T2 sequence 2: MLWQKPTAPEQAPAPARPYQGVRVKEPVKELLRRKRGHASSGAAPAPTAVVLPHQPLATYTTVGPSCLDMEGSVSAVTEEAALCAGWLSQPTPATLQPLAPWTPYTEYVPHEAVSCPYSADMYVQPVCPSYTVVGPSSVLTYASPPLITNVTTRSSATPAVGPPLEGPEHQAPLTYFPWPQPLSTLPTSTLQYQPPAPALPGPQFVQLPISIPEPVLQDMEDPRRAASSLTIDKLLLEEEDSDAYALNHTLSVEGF
How it was run: as §1

Sequence	binding signal [1]	binding signal [2]	binding signal [3]	binding signal [4]
AAATGAAA	0.15 % of ANNNNAAN 8-mers	0.133 % of ANNNNAAN 8-mers	0.21 % of ANNNNAAN 8-mers	0.147 % of ANNNNAAN 8-mers
AGAACAAC	0.0153 % of ANNNNAAN 8-mers	0.0132 % of ANNNNAAN 8-mers	0.0125 % of ANNNNAAN 8-mers	0.0239 % of ANNNNAAN 8-mers
ATAAAAAT	0.131 % of ANNNNAAN 8-mers	0.125 % of ANNNNAAN 8-mers	0.114 % of ANNNNAAN 8-mers	0.09 % of ANNNNAAN 8-mers
ACCGAAAA	0.0248 % of ANNNNAAN 8-mers	0.0322 % of ANNNNAAN 8-mers	0.0226 % of ANNNNAAN 8-mers	0.0165 % of ANNNNAAN 8-mers
ATTAAAAA	0.172 % of ANNNNAAN 8-mers	0.219 % of ANNNNAAN 8-mers	0.114 % of ANNNNAAN 8-mers	0.09 % of ANNNNAAN 8-mers
AGAGGAAA	0.069 % of ANNNNAAN 8-mers	0.0667 % of ANNNNAAN 8-mers	0.0687 % of ANNNNAAN 8-mers	0.0619 % of ANNNNAAN 8-mers
AATCTAAC	0.0328 % of ANNNNAAN 8-mers	0.0339 % of ANNNNAAN 8-mers	0.0316 % of ANNNNAAN 8-mers	0.0272 % of ANNNNAAN 8-mers
AGCAAAAC	0.0481 % of ANNNNAAN 8-mers	0.0449 % of ANNNNAAN 8-mers	0.0792 % of ANNNNAAN 8-mers	0.0446 % of ANNNNAAN 8-mers
AGCGCAAA	0.0263 % of ANNNNAAN 8-mers	0.0305 % of ANNNNAAN 8-mers	0.0324 % of ANNNNAAN 8-mers	0.0215 % of ANNNNAAN 8-mers
AGGAAAAC	0.0591 % of ANNNNAAN 8-mers	0.0552 % of ANNNNAAN 8-mers	0.0839 % of ANNNNAAN 8-mers	0.0636 % of ANNNNAAN 8-mers
ACGGGAAT	0.0641 % of ANNNNAAN 8-mers	0.0725 % of ANNNNAAN 8-mers	0.0574 % of ANNNNAAN 8-mers	0.0759 % of ANNNNAAN 8-mers
ATTCAAAT	1.58 % of ANNNNAAN 8-mers	1.29 % of ANNNNAAN 8-mers	1.57 % of ANNNNAAN 8-mers	1.95 % of ANNNNAAN 8-mers
ATCGTAAG	0.0343 % of ANNNNAAN 8-mers	0.0449 % of ANNNNAAN 8-mers	0.0379 % of ANNNNAAN 8-mers	0.0388 % of ANNNNAAN 8-mers
AGGCGAAT	0.0618 % of ANNNNAAN 8-mers	0.069 % of ANNNNAAN 8-mers	0.0593 % of ANNNNAAN 8-mers	0.0743 % of ANNNNAAN 8-mers
ACCAAAAC	0.0168 % of ANNNNAAN 8-mers	0.0242 % of ANNNNAAN 8-mers	0.032 % of ANNNNAAN 8-mers	0.0206 % of ANNNNAAN 8-mers
ACACCAAG	0.0103 % of ANNNNAAN 8-mers	0.0178 % of ANNNNAAN 8-mers	0.0129 % of ANNNNAAN 8-mers	0.0124 % of ANNNNAAN 8-mers
ATTGGAAA	0.0927 % of ANNNNAAN 8-mers	0.0794 % of ANNNNAAN 8-mers	0.11 % of ANNNNAAN 8-mers	0.0735 % of ANNNNAAN 8-mers
AGCGTAAC	0.0168 % of ANNNNAAN 8-mers	0.0207 % of ANNNNAAN 8-mers	0.0144 % of ANNNNAAN 8-mers	0.0149 % of ANNNNAAN 8-mers
ACTCAAAC	0.0187 % of ANNNNAAN 8-mers	0.027 % of ANNNNAAN 8-mers	0.03 % of ANNNNAAN 8-mers	0.0149 % of ANNNNAAN 8-mers
AGCGGAAG	0.0202 % of ANNNNAAN 8-mers	0.0196 % of ANNNNAAN 8-mers	0.0215 % of ANNNNAAN 8-mers	0.0173 % of ANNNNAAN 8-mers
ACGGTAAG	0.0351 % of ANNNNAAN 8-mers	0.0311 % of ANNNNAAN 8-mers	0.0359 % of ANNNNAAN 8-mers	0.0413 % of ANNNNAAN 8-mers
ACAACAAG	0.0248 % of ANNNNAAN 8-mers	0.0167 % of ANNNNAAN 8-mers	0.0187 % of ANNNNAAN 8-mers	0.014 % of ANNNNAAN 8-mers
ACATTAAA	0.104 % of ANNNNAAN 8-mers	0.125 % of ANNNNAAN 8-mers	0.0624 % of ANNNNAAN 8-mers	0.0611 % of ANNNNAAN 8-mers
ATTGCAAC	0.0256 % of ANNNNAAN 8-mers	0.0178 % of ANNNNAAN 8-mers	0.0195 % of ANNNNAAN 8-mers	0.0272 % of ANNNNAAN 8-mers
ATAAAAAC	0.066 % of ANNNNAAN 8-mers	0.0633 % of ANNNNAAN 8-mers	0.0562 % of ANNNNAAN 8-mers	0.0495 % of ANNNNAAN 8-mers
ACAGTAAT	0.0614 % of ANNNNAAN 8-mers	0.0725 % of ANNNNAAN 8-mers	0.0406 % of ANNNNAAN 8-mers	0.0553 % of ANNNNAAN 8-mers
ATCGGAAC	0.0175 % of ANNNNAAN 8-mers	0.0242 % of ANNNNAAN 8-mers	0.023 % of ANNNNAAN 8-mers	0.0231 % of ANNNNAAN 8-mers
AATTCAAT	0.121 % of ANNNNAAN 8-mers	0.125 % of ANNNNAAN 8-mers	0.0948 % of ANNNNAAN 8-mers	0.125 % of ANNNNAAN 8-mers
AAAAAAAT	0.13 % of ANNNNAAN 8-mers	0.12 % of ANNNNAAN 8-mers	0.152 % of ANNNNAAN 8-mers	0.12 % of ANNNNAAN 8-mers
ATCCTAAA	0.0267 % of ANNNNAAN 8-mers	0.0328 % of ANNNNAAN 8-mers	0.0285 % of ANNNNAAN 8-mers	0.0421 % of ANNNNAAN 8-mers
